aDG glyco act = increases alpha dystroglycan glycosylation. Pro5-aDG cells, alpha-DG glycosylation AlphaScreen (IIH6); 0% Pro5, 100% B10-LARGE cell signal. activation, % at 10 µM. actives 0.22% (n = 360,000);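 active means activation of at least 8% versus controls, or a plate z-score of at least 8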;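 further: Pro5 are CHO cells carrying HIG-tagged alpha-DG that lacks glycosylation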
LMP1 NFkB inh = reduces LMP1-driven NF-kappaB luciferase signal; actives 0.69% (n = 350,000); AID 504558; inhibition, % at 12.5 µM; LMP1-induced NF-kappaB luciferase reporter cells, luminescence; in the data active means inhibition above about 41%;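 further: 0% = neutral control wells and 100% = reference inhibitor control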
TROY NFkB inh = TROY signaling inhibition; Q293 LMP1-TROYcd NF-kB luciferase reporter, 4 h; inhibition, % at 10 µM; actives 0.98% (n = 360,000);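 active means compounds whose plate-normalised and pattern-corrected inhibition of the luciferase reporter signal at the single screening dose is 50% or more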
TWEAK Fn14 block = TWEAK-Fn14 signaling inhibition; inhibition, % at 10 µM; TWEAK-stimulated Fn14 reporter cells, luciferase luminescence, 8 h; actives 2% (n = 360,000); in the data active means inhibition above about 50%
HSP90 inh = HSP90 refolding inhibition in rabbit reticulocyte lysate. luciferase refolding luminescence, 3 h. inhibition, % at 5.6 µM. actives 0.91% (n = 290,000). AID 1789;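 active means inhibition above the screen-wide mean plus 3 SD, computed separately per campaign, cut at about 16% in these data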;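 further: 0% = DMSO wells and 100% = 60 µM geldanamycin wells; inhibitors lower the luminescence because luciferase stays unfolded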
LGR2 inh = inhibitors of bursicon-induced Drosophila LGR2 receptor cAMP signaling; HEK293 LGR2, CRE-luciferase, bursicon-stimulated, 4 h; inhibition, % at 9.99 µM; actives 0.35% (n = 380,000);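 active means drop in luminescence signal, shown as inhibition above about 50% in the replicate tests, limit read from the data, passing the limit was not always enough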;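 further: agonist challenge used bursicon conditioned medium at about half maximal strength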
aDG glyco conf = confirmation of alpha dystroglycan glycosylation activators. shares compounds with aDG glyco act. Pro5-aDG cells, alpha-DG glycosylation, IIH6 AlphaLISA; scaled to LARGE-overexpressing B10 cells as 100%. activation, % at 10 µM (by protocol). actives 17% (n = 600). AID 651671;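 active means activation of at least 7% in one or more replicates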;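 further: cells exposed to compound for two days before detection; 0% = DMSO-treated Pro5 cells and 100% = DMSO-treated B10-LARGE cells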
Numbers without * were called inactive; . = no result shown. This is a sample that favours compounds with a hit; in the whole collection about 2.6% have one here.

SMILES	aDG glyco act	LMP1 NFkB inh	TROY NFkB inh	TWEAK Fn14 block	HSP90 inh	LGR2 inh	aDG glyco conf
COC(=O)c1ccc(CSc2ccc3nnc(-c4ccccn4)n3n2)o1	4.7*	-1	-6	-1	-1	1	0
COc1ccc(C(C)=O)cc1COc1ccc(F)cc1	1	-6	-9	17	0	-14	.
CC(C)NC(=O)N1CCCCN2[C@H](CO)[C@@H](c3ccc(C#Cc4ccccc4)cc3)[C@@H]2C1	.	.	.	.	.	-5	.
COc1ccccc1NC(=O)N1CC[C@@H]2[C@@H](CO)N(C)c3ccc(-c4cccc(F)c4)cc3[C@@H]21	.	.	.	.	.	10	.
COc1ccc(C(=O)Nc2ccccc2C(=O)NCc2cccnc2)cc1OC	0	2	8	-4	0	1	.
Cc1ccccc1CSc1nnc([C@@H]2CCCN2)o1	4.8*	53*	-8	-16	0	4	0
Cc1cc(C)cc(SCc2noc(C(=O)NCCN(C)C)c2C(=O)NCCN(C)C)c1	7.2*	-25	-7	6	.	-4	1
COc1ccc(/C=c2\s/c(=C/C(=O)c3ccc(C)cc3)[nH]c2=O)c(OC)c1	0	2	-2	-37	2	0	.
N#Cc1ccc(-c2nc3c4ccccc4ccn3c2CC2CCCCC2)cc1	22*	.	-16	22	.	-19	7.2*
COCC#Cc1ccc2c(c1)O[C@@H](CN(C)C(=O)C1CC1)[C@@H](C)CN([C@@H](C)CO)S2(=O)=O	.	.	.	.	.	-4	.
C/C=C/c1ccc([C@H]2[C@@H](CO)N(C(=O)CC)[C@@H]2CNC(=O)c2ccncc2)cc1	.	.	.	.	.	5	.
CC(C)NC(=O)NCC[C@H]1CC[C@@H](NS(=O)(=O)c2ccccc2)[C@@H](CO)O1	.	.	.	.	.	22	.
CCOC(=O)C1CCCN(C(=O)Cn2nc(C)c3c(C)n(-c4ccccc4)nc3c2=O)C1 (configuration not stated)	9.8*	6	-4	10	1	-7	1
O=C(CNC(=O)c1ccccc1)N/N=C/c1ccc([N+](=O)[O-])s1	12*	13	-22	-8	4	-12	5.5*
CNC(=O)C[C@@H]1CC[C@@H]2[C@@H](COc3ccc(NC(=O)Nc4cccc(C)c4)cc3C(=O)N2C)O1	.	.	.	.	.	0	.
COc1ccc(/C(CC2(O)C(=O)Nc3ccccc32)=N\O)cc1 (configuration not stated)	6.6*	-12	-4	0	-3	.	1
C#CCOCCOCCOCCNc1nc(N2CCN(C(=O)CCCCCCCCCCNC(=O)[C@H](CCCCN)n3cc(C)nn3)CC2)nc(N2CCN(C(=O)CCCCCCCCCCNC(=O)[C@@H]([C@H](C)O)n3cc(C)nn3)CC2)n1	0	-8	-25	-1	.	.	.
Cc1cccn2c(=O)c(C(=O)NC3CC(C)CC(C)(C)C3)c(O)nc12 (configuration not stated)	3.6*	11	11	13	.	15	2
N#C/C(=C\c1cccc(Cl)c1)c1n[nH]c(Cn2cncn2)n1	2.9*	-13	-14	15	1	19	0
CCc1ccc(C(CNC(=O)c2ccc3c(=O)n(-c4ccccc4F)c(=S)[nH]c3c2)N(C)C)cc1 (configuration not stated)	10*	-15	19	33	3	27	6.9*
C[C@H]1CN([C@@H](C)CO)C(=O)c2cc(NC(=O)Cc3ccccc3)ccc2O[C@@H]1CN(C)S(=O)(=O)c1ccccc1	.	.	.	.	.	1	.
COc1ccc(NC(=O)CSc2nc(C)c3c(c2C#N)CCCC3)cc1	0	10	4	-22	2	.	.
O=C(Nc1ccncc1)c1ccc(-c2ccccc2)cc1	9.1*	-14	-17	38	-2	-37	2
CN1N=C(N)c2cn(C3OC(COP(=O)(O)O)C(O)C3O)c3ncnc1c23 (configuration not stated)	82*	3	24	19	.	5	23*
COc1ccccc1OCc1ccc(C(=O)NN)cc1	0	9	6	-9	3	.	.
Cc1nccn1CC(=O)N/N=C/c1ccccc1O	0	3	19	-3	4	-3	.
Cc1ccc(NC(=O)CSc2nc3c(c(=O)[nH]2)CCC3)c(C)c1	7.4*	-6	15	-17	3	-3	2
Nc1nnc(-c2cc3ccccc3oc2=O)s1	0	-8	-47	-3	-3	.	.

Bioassay records (PubChem BioAssay)
